{
  "source": "the antibiotic and cytotoxicity screens of Wong et al. (2023)",
  "note": "Hit rate of the full screen: of about 39,000 compounds, about 3,300 (8.5%) were called active. This excerpt belongs to a sample that is enriched for actives.",
  "data": [
    {"system": "HepG2", "experiment": "cytotoxicity call (relative viability < 0.9)", "settings": "10 µM", "values": [
      {"smiles": "C[C@H](CO)N1C[C@H](C)[C@H](CN(C)C(=O)Nc2ccc(F)cc2)Oc2ccc(NS(C)(=O)=O)cc2CC1=O", "cytotoxicity call": "inactive"},
      {"smiles": "COc1ccc(S(=O)(=O)N(C)C[C@H]2OCCCC[C@H](C)Oc3ccc(NC(=O)NC4CCCCC4)cc3C(=O)N([C@H](C)CO)C[C@@H]2C)cc1", "cytotoxicity call": "inactive"},
      {"smiles": "CC(C)NC(=O)Nc1ccc2c(c1)C(=O)N([C@@H](C)CO)C[C@@H](C)[C@H](CN(C)C(=O)Nc1ccc(F)cc1)OCCCC[C@@H](C)O2", "cytotoxicity call": "inactive"},
      {"smiles": "C[C@@H]1CCCCO[C@H](CN(C)C(=O)Nc2cccc3ccccc23)[C@@H](C)CN([C@H](C)CO)C(=O)c2cc(NC(=O)NC3CCCCC3)ccc2O1", "cytotoxicity call": "inactive"},
      {"smiles": "Cc1noc(C)c1S(=O)(=O)Nc1cccc2c1O[C@@H](CN(C)Cc1ccc3c(c1)OCO3)[C@@H](C)CN([C@H](C)CO)C2=O", "cytotoxicity call": "inactive"},
      {"smiles": "Cc1ccc(S(=O)(=O)N(C)C[C@@H]2OCCCC[C@H](C)Oc3ccc(NC(=O)Nc4ccc(C(F)(F)F)cc4)cc3C(=O)N([C@@H](C)CO)C[C@@H]2C)cc1", "cytotoxicity call": "inactive"},
      {"smiles": "CSc1nc(-c2ccccc2)cc(-c2cccs2)c1C#N", "cytotoxicity call": "inactive"},
      {"smiles": "O=C(C[C@H]1CC[C@H]2[C@@H](COC[C@H](O)CN2S(=O)(=O)c2ccc(F)cc2)O1)N[C@H]1CCN(Cc2ccccc2)C1", "cytotoxicity call": "inactive"},
      {"smiles": "C[C@H]1CN([C@@H](C)CO)C(=O)Cc2cc(NC(=O)Nc3ccc(C(F)(F)F)cc3)ccc2O[C@H]1CN(C)Cc1ccc(C(=O)O)cc1", "cytotoxicity call": "inactive"},
      {"smiles": "O=C(O)CCCNc1n[nH]c(=O)[nH]c1=O", "cytotoxicity call": "inactive"},
      {"smiles": "C[C@H](CO)N1C[C@H](C)[C@@H](CN(C)Cc2ccccc2)Oc2ccc(NC(=O)CCCN(C)C)cc2C1=O", "cytotoxicity call": "inactive"},
      {"smiles": "C[C@@H]1CN([C@@H](C)CO)C(=O)c2cc(NC(=O)Nc3ccc(C(F)(F)F)cc3)ccc2O[C@@H]1CN(C)Cc1ccc(-c2ccccc2)cc1", "cytotoxicity call": "active"},
      {"smiles": "C[C@@H]1CCCCO[C@H](CN(C)C(=O)c2ccccc2)[C@@H](C)CN([C@H](C)CO)C(=O)c2cc(NS(=O)(=O)c3ccc(F)cc3)ccc2O1", "cytotoxicity call": "inactive"},
      {"smiles": "O=C(NCCO)c1cc2ccccc2oc1=O", "cytotoxicity call": "inactive"},
      {"smiles": "O=c1nc[nH]c2ccccc12", "cytotoxicity call": "inactive"},
      {"smiles": "O=C(C[C@@H]1C[C@@H]2c3cc(NC(=O)c4ccc5c(c4)OCO5)ccc3O[C@@H]2[C@H](CO)O1)NCc1ccccn1", "cytotoxicity call": "inactive"},
      {"smiles": "CC(C)(C)c1cc(CN)n[nH]1", "cytotoxicity call": "inactive"},
      {"smiles": "Cc1ccc(S(=O)(=O)Nc2ccc3c(c2)C(=O)N([C@H](C)CO)C[C@@H](C)[C@@H](CN(C)C(=O)C2CCCCC2)OCCCC[C@@H](C)O3)cc1", "cytotoxicity call": "inactive"},
      {"smiles": "FC(F)Oc1cccc2cccnc12", "cytotoxicity call": "inactive"},
      {"smiles": "C[C@@H]1CN([C@@H](C)CO)C(=O)CCCn2nncc2CO[C@@H]1CN(C)C(=O)Nc1ccc(N2CCCCC2)cc1", "cytotoxicity call": "inactive"},
      {"smiles": "COc1ccc([Si](C)(C)[C@H]2[C@H](CCO)O[C@@]3(C(=O)N(Cc4cccc(N5CCCCC5=O)c4)c4ccccc43)[C@@H]2C)cc1", "cytotoxicity call": "inactive"},
      {"smiles": "COc1ccc2c3c([nH]c2c1)[C@@H](CO)N(Cc1ccc(cc1)Cl)C[C@]13CN(CCc2ccccc2)C1", "cytotoxicity call": "active"},
      {"smiles": "C[C@@H]1CN([C@H](C)CO)C(=O)Cc2cc(NC(=O)Cc3cn(C)c4ccccc34)ccc2O[C@@H]1CN(C)Cc1ccc(C(F)(F)F)cc1", "cytotoxicity call": "active"},
      {"smiles": "COc1ccc2c3c([nH]c2c1)[C@@H](CO)N(C[C@]13CCN(CC1)CC1CCCCC1)C(=O)Nc1c(noc1C)C", "cytotoxicity call": "inactive"},
      {"smiles": "COc1ccccc1NC(=O)N(C)C[C@@H]1Oc2cc(Br)ccc2S(=O)(=O)N([C@@H](C)CO)C[C@@H]1C", "cytotoxicity call": "inactive"},
      {"smiles": "C[C@@H]1CCCCO[C@H](CN(C)S(=O)(=O)c2cn(C)cn2)[C@@H](C)CN([C@@H](C)CO)C(=O)c2cc(NC(=O)CCCN(C)C)ccc2O1", "cytotoxicity call": "inactive"},
      {"smiles": "COc1ccc([Si](C)(C)[C@@H]2[C@@H](CC(=O)N(CCO)Cc3ccccc3)O[C@]3(C(=O)N(Cc4ccc(N5CCC5=O)cc4)c4ccccc43)[C@H]2C)cc1", "cytotoxicity call": "inactive"},
      {"smiles": "CC(C)NC(=O)N(C)C[C@@H]1Oc2ccc(NC(=O)CCN3CCOCC3)cc2C(=O)N([C@@H](C)CO)C[C@@H]1C", "cytotoxicity call": "inactive"},
      {"smiles": "Cc1cc(C2(c3cc(C)c(N)c(C)c3)CCCCC2)cc(C)c1N", "cytotoxicity call": "active"},
      {"smiles": "C[C@H]1CN([C@@H](C)CO)C(=O)c2cccc(NS(=O)(=O)c3ccc(Cl)cc3)c2O[C@@H]1CN(C)Cc1ccc(Oc2ccccc2)cc1", "cytotoxicity call": "active"},
      {"smiles": "CC(C)(C)[S@](=O)N1Cc2cc(C(=O)NCC(F)(F)F)nc(-c3cccc(-c4cccc(F)c4)c3)c2[C@@H]1CCO", "cytotoxicity call": "active"},
      {"smiles": "Cc1noc(C)c1NC(=O)N(C)C[C@H]1OCCCC[C@H](C)Oc2ccc(NC(=O)C3CCCCC3)cc2C(=O)N([C@H](C)CO)C[C@@H]1C", "cytotoxicity call": "inactive"},
      {"smiles": "C[C@@H]1CN([C@@H](C)CO)C(=O)c2cc(NC(=O)Nc3cccc4ccccc34)ccc2O[C@H]1CN(C)S(=O)(=O)c1ccc(Cl)cc1", "cytotoxicity call": "inactive"},
      {"smiles": "COc1ccccc1-c1cccc(-c2nc(C(=O)N3CCCCC3)cc3c2[C@@H](CCO)N([S@](=O)C(C)(C)C)C3)c1", "cytotoxicity call": "inactive"},
      {"smiles": "CCS(=O)(=O)N1C[C@]2(CN(Cc3cc(ccc3F)F)C2)c2c(n(c3cc(ccc23)OC)C)[C@H]1CO", "cytotoxicity call": "inactive"},
      {"smiles": "C[C@H]1CN([C@@H](C)CO)C(=O)Cc2cc(NS(=O)(=O)c3ccccc3)ccc2O[C@H]1CN(C)S(=O)(=O)c1ccc(F)cc1", "cytotoxicity call": "inactive"},
      {"smiles": "Cc1noc(C)c1NC(=O)Nc1ccc2c(c1)CC(=O)N([C@H](C)CO)C[C@H](C)[C@@H](CN(C)Cc1ccc(C(=O)Nc3ccccc3N)cc1)O2", "cytotoxicity call": "inactive"},
      {"smiles": "C[C@@H]1CN([C@@H](C)CO)C(=O)c2cc(NC(=O)CCC(F)(F)F)ccc2O[C@H]1CN(C)Cc1ccc(-c2ccccc2)cc1", "cytotoxicity call": "active"},
      {"smiles": "COc1ccc(NC(=O)N(C)C[C@H]2OCCCC[C@H](C)Oc3ccc(NC(=O)Nc4ccc5c(c4)OCO5)cc3C(=O)N([C@H](C)CO)C[C@@H]2C)cc1", "cytotoxicity call": "inactive"},
      {"smiles": "O=C1NCc2ccccc21", "cytotoxicity call": "inactive"},
      {"smiles": "COCC#Cc1ccc2c(c1)O[C@@H](CN(C)C(=O)C1CCOCC1)[C@@H](C)CN([C@H](C)CO)S2(=O)=O", "cytotoxicity call": "inactive"},
      {"smiles": "Cc1cc(OCc2nnc(SC3CCCC3)n2-c2cccnc2)ccc1-c1ccc(S(C)(=O)=O)cc1", "cytotoxicity call": "active"},
      {"smiles": "C[C@H](CO)N1C[C@H](C)[C@@H](CN(C)S(=O)(=O)c2ccc(Cl)cc2)Oc2ccc(NC(=O)Cn3cnnn3)cc2C1=O", "cytotoxicity call": "inactive"},
      {"smiles": "CCCN(C)C[C@@H]1OCCCC[C@@H](C)Oc2ccc(NC(=O)Nc3ccc(F)cc3)cc2C(=O)N([C@H](C)CO)C[C@@H]1C", "cytotoxicity call": "inactive"},
      {"smiles": "C[C@H](CO)N1C[C@H](C)[C@H](CN(C)Cc2ccc(-c3ccccc3)cc2)Oc2ccc(NC(=O)Nc3ccc4c(c3)OCO4)cc2C1=O", "cytotoxicity call": "inactive"},
      {"smiles": "C[C@@H]1CN([C@@H](C)CO)C(=O)c2cc(NC(=O)Nc3ccc(C(F)(F)F)cc3)ccc2O[C@@H](C)CCCCO[C@@H]1CN(C)S(=O)(=O)c1cccs1", "cytotoxicity call": "inactive"},
      {"smiles": "C[C@@H]1CN([C@@H](C)CO)C(=O)Cc2cc(NS(C)(=O)=O)ccc2O[C@H]1CN(C)C(=O)NC1CCCCC1", "cytotoxicity call": "inactive"},
      {"smiles": "Nc1nc(=S)c2ncn([C@@H]3O[C@H](CO)[C@@H](O)[C@H]3O)c2[nH]1", "cytotoxicity call": "active"}
    ]}
  ]
}
